The full list was thinned out, with hits kept by preference.
ST2 IL33 inh – inhibitors of human ST2 (IL1RL1) binding to IL-33. AlphaLISA ST2-Fc/biotin-IL-33 interaction, 1 h. inhibition, % for hits at 17 µM. hit rate 2.3% among 78,000. Q01638; in the data active = inhibition above about 30%
Numbers without * were called inactive; i = inactive; ! = not confirmed by another sample.

SMILES	ST2 IL33 inh
NC(=O)C1CCN([C@H]2[C@@H]3OC[C@@H](O3)[C@@H](NCc3cnc4ccccc4c3)[C@@H]2O)CC1	i
CCCOc1cc(C)c2c(c1C)C[C@H]([C@H](C)C(=O)N1CCOCC1)CC2	i
COc1cccc(-c2ccccc2NC(=O)C2CCN(Cc3cccc4ncccc34)CC2)c1	i
Cn1cc(C(c2ccc([N+](=O)[O-])o2)c2cn(C)c3ccccc23)c2ccccc21	41.0%*
Cc1ccccc1Cn1c(=O)n(CCCC(=O)NCc2ccco2)c(=O)c2sccc21	33.0%*!
COC(=O)[C@@H]1Cc2ncn(Cc3ccc(Cl)cc3)c2CN1S(=O)(=O)c1ccccc1	i
O=C(NC1CCCCCCC1)C1c2ccccc2C(=O)N1CCCN1CCOCC1 (stereo not given)	i
COc1ccc(N(C(=O)c2c(F)cccc2F)C2C=CS(=O)(=O)C2)cc1 (stereo not given)	i
Cc1ccc2nc(-c3ccc(N=Cc4ccc5c(c4)OCO5)cc3O)oc2c1	32.0%*
Cc1[nH]c2ccccc2c1C(=O)CCC(=O)O	i
O=C1NC(=Nc2ccccc2Cl)SC1(CO)CO	i
CN(C)c1nc2ncnc(SCC(=O)Nc3cccc(F)c3)c2s1	i
CCCCN(CC)CCNC(=O)c1cc2cc3ccc(OC)cc3nc2o1	i
COc1ccc(NS(=O)(=O)c2cc(Br)cc3c2N(C(=O)C2CC2)CC3)cc1	i
O=C(NCc1cnn2ccccc12)c1cccc(Cn2cccn2)c1	i
Cc1cc(/C=C2\C(=O)NC(=O)N(C)C2=O)c(C)n1-c1ccc(F)c(Cl)c1	46.0%*
Cc1ncc2c(c1CNC(=O)CSc1ccccc1)CCN(C(=O)/C=C/C(C)C)C2	i
CC(C)OCCCNC(=O)c1cc(-c2ccncc2)nc2ccccc12	i
O=C(COc1ccccc1[N+](=O)[O-])Nc1cc(Cl)c(Cl)cc1Cl	i
COc1ccccc1C1C(Oc2ccccc2C)C(=O)N1c1cccc([N+](=O)[O-])c1 (stereo not given)	33.0%*
Cc1oc(-c2ccc(Cl)cc2)nc1CSCC(=O)N1CCOCC1	i
Cc1ccc(-c2nc3cnccn3c2NC2CCCCC2)o1	i
Oc1ccccc1C1=Nc2ccccc2N=C(c2cccc(F)c2)C1	30.0%*
Cc1ccc(CNc2cccc(C(=O)N(C)CC3CCCCO3)c2)s1 (stereo not given)	i
CCCOc1ccc2oc(=O)c3c(c2c1)CCCN3C(=O)CN1CCCCC1C (stereo not given)	i
SMILES	ST2 IL33 inh
CCn1cc2c(c1-c1ccc(OC)cc1)c(=O)n(C)c(=O)n2C	i
O=C1Nc2ccccc2C1=Nc1ccc(C(=O)O)cc1	i
O=C(Nc1ccc(O)c(-c2nc3ccccc3o2)c1)c1cccc(Cl)c1Cl	i
CCCCC(=O)Nc1ccc(NC(=O)C(Cl)(Cl)Cl)cc1OC	i
O=C1C(=Cc2ccc(-c3ccc([N+](=O)[O-])cc3Cl)o2)C(=O)c2ccccc21	i
C=CCSc1nnc2c(n1)OC(/C=C/c1ccco1)Nc1ccc(Br)cc1-2 (stereo not given)	i
CC(=O)Nc1ccc(NC(=O)CC(c2ccccc2)c2ccccc2)cc1	i
O=C1c2ccccc2C(Nc2ccccc2Br)N1Cc1ccccc1 (stereo not given)	i
CCc1ccc(S(=O)(=O)N=C2C=C(Nc3cccc(C(=O)O)c3)C(=O)c3ccccc32)cc1	52.0%*
O=C(O)c1cc2c3c(c1)C1C=CCC1C(c1cccc([N+](=O)[O-])c1)N3CC1CC=CC21 (stereo not given)	40.0%*
COc1cc(C=O)ccc1OCCCOc1ccc([N+](=O)[O-])cc1	i
COc1cccc(OC)c1C(=O)ON1C(=O)c2ccccc2C1=O	i
CN1CCN(C(=O)c2cccc([N+](=O)[O-])c2)CC1	i
NNC(=O)C(=O)Nc1nc(-c2ccc(Br)cc2)cs1	i
COc1ccc2cc3cc(C(=O)Nc4ccccc4F)sc3nc2c1	41.0%*
O=[N+]([O-])c1cccc(-c2noc([C@@H]3C[C@@H](O)CN3Cc3ccc(Cl)cc3)n2)c1	i
O=C(c1cccnc1)N(c1ccccc1)c1ccccc1	i
O=C(Cc1ccccc1)Nc1c(C(=O)Nc2cccc(F)c2)oc2ccccc12	i
CC(=O)Cc1nsc(Nc2ccc(C)cc2C)n1	i
N#C/C(=C\c1ccc(-c2cccc(C(F)(F)F)c2)o1)C(=O)O	i
Cn1cc(S(=O)(=O)CC(=O)Nc2nc3ccccc3s2)c2ccccc21	i
O[C@@H]1C[C@@H](c2nc(-c3ccc4c(c3)OCO4)no2)N(C2CCOCC2)C1	33.0%*
CCN(CC)C(=O)[C@@H](C)[C@@H]1CC[C@@]2(C)CC[C@H](NC(=O)C3CC3)[C@@H](C)[C@@H]2[C@H]1O	i
CC1=C(C(=O)Nc2ccccn2)C(c2cccc(Br)c2)C2=C(CCCC2=O)N1 (stereo not given)	i
